The nature of experiment [1]: Nuclear factor erythroid 2-related factor 2/antioxidant responsive element (Nrf2/ARE) small molecule agonists: qHTS cell viability counter screen in human keratinocytes (AID 1919968; active = well fitted curve in the direction sought with a large enough effect in the repeat runs; an effect the other way counts as inactive or inconclusive; also: nearly all actives have a fitted effect of over 55% in size; also: potency is read from the fitted curve at half-maximal effect). The method, boiled down:
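After a 5 h attachment period, ARE-reporter keratinocytes were dosed with compounds in DMSO and then cultured 23 h at 37 C. Cell viability came from CellTiter-Fluor signal read after a further 1 h.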

Experiment [2] in a line: Nuclear factor erythroid 2-related factor 2/antioxidant responsive element (Nrf2/ARE) small molecule agonists: luciferase reporter gene qHTS assay in human keratinocytes (AID 1919969; also: nearly all actives have a fitted effect of over 35% in size). (In general: A reporter such as luciferase makes a cellular process visible.)
The target in experiment [3] is Gonadotropin-releasing hormone receptor (Homo sapiens) (UniProt P30968). Description: Human gonadotropin-releasing hormone receptor (GnRHR) small molecule agonists, calcium flux assay in GnRHR-HEK293 cells (AID 1920063). Also: nearly all actives have a fitted effect of over 35% in size. The method, boiled down:
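We seeded human GnRHR-expressing HEK293 cells for 18 hours, loaded them with calcium dye for an hour at 37 C, added test compounds, and recorded fluorescence intensity kinetically for three minutes.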
A general note: Calcium flux is commonly read through the fluorescence of an indicator in the cells.

The target of experiment [4] is KiSS-1 receptor (Homo sapiens) (UniProt Q969F8). Put plainly: Human kisspeptin (KISS1R) small molecule agonists, calcium flux assay in KISS1R-HEK293 cells (AID 1920064; active = well fitted curve in the direction sought with a large enough effect in the repeat runs; an effect the other way counts as inactive or inconclusive). Put shortly: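 Kinetic calcium assay, 1 s sampling over 3 min at Ex/Em 480/540, in HEK293 cells engineered with human KISS1R; compounds delivered in DMSO after 1 h dye loading.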
KiSS-1 receptor (Homo sapiens), sequence (Q969F8 whole entry, looked up): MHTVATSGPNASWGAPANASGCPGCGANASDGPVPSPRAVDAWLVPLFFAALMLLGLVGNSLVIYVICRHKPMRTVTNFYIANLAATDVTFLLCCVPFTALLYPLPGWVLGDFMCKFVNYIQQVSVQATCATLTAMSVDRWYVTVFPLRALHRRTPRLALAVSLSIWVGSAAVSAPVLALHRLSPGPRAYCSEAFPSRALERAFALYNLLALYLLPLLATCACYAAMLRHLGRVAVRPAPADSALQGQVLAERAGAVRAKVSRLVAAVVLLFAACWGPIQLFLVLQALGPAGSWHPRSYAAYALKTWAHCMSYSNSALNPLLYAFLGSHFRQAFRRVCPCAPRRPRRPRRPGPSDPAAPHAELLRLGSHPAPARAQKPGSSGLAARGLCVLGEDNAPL
Experiment [5] can be described thus: G protein-coupled receptor (GPCR) small molecule agonists, calcium flux assay: HEK293 wild type cell line counter screen (AID 1920065). Put shortly:
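Calcium-sensitive dye, loaded 1 h at 37 C into cells cultured 18 h, reports compound-evoked calcium release as fluorescence (Ex/Em 480/540), measured over 3 min. Agonist mode; 15-point titrations, triplicate.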

Experiment [6] is described as follows: p53 small molecule agonists, cell-based qHTS assay with rat liver microsomes (AID 1963578). The method, boiled down: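 Fluorescence from a beta-lactamase reporter under a p53 response element was measured after cells had been incubated 16 h at 37 C with test compound and rat liver microsomes plus NADPH (0.5 mg/mL final each).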
(In general: In qHTS, concentration-response curves come from the screen itself.)

Experiment [7] can be described thus: p53 small molecule agonists, cell-based qHTS assay with human liver microsomes: qHTS cell viability counter screen (AID 1963579). Also: nearly all actives have a fitted effect of over 45% in size. Also: potency is read from the fitted curve at half-maximal effect. The method, boiled down: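 Seed p53RE-bla cells at 4,000 per well; incubate 5 h at 37 C; add compound, human liver microsomes and NADPH; incubate 16 h at 37 C; add CellTiter-Glo; after 30 min at room temperature, read luminescence.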

A short description of experiment [8]: p53 small molecule agonists, cell-based qHTS assay with rat liver microsomes: qHTS cell viability counter screen (AID 1963580). Also: nearly all actives have a fitted effect of over 45% in size. The method, boiled down: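 HCT-116 p53RE-bla, 4,000 cells/well, 5 h pre-incubation; cpd + rat liver microsomes 0.5 mg/mL + NADPH 0.5 mg/mL (final); 16 h, 37 C; CellTiter-Glo, 30 min RT; luminescence.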
For experiment [9], the target named is 5-hydroxytryptamine receptor 2A (Homo sapiens) (UniProt P28223). Put plainly: 5-hydroxytryptamine receptor 2A (HTR2A) small molecule antagonists, cell-based qHTS assay (AID 1963586). Also: nearly all actives have a fitted effect of over 45% in size. Also: potency is read from the fitted curve at half-maximal effect. The method, boiled down:
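Antagonist-mode intracellular calcium assay: DOI (4 nM) added after 5 min compound pre-incubation at room temperature to dye-loaded HTR2A-CHO cells. Fluorescence followed for 3 min, sampled every second.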

Experiment [10] has the same target. Put plainly: 5-hydroxytryptamine receptor 2A (HTR2A) small molecule agonists, cell-based qHTS assay (AID 1963587). Also: nearly all actives have a fitted effect of over 30% in size. Put shortly: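 Kinetic calcium-flux fluorescence (2 min, 1 sec intervals) after compound addition in agonist mode. HTR2A-CHO cells were cultured 18 h, then dye-loaded 1 h at 37 C.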
Experiment [11] concerns the target Muscarinic acetylcholine receptor M1 (Homo sapiens) (UniProt P11229). Description: Cholinergic receptor muscarinic 1 (CHRM1) small molecule antagonists, cell-based qHTS assay (AID 1963588). Also: nearly all actives have a fitted effect of over 40% in size. Put shortly: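 CHRM1-CHO calcium-flux assay, antagonist mode. Cells were seeded 18 h, dye-loaded 1 h at 37 C and given compound for 5 min at RT, then acetylcholine was added at 50nM. FDSS fluorescence was read 3 min; 15 concentrations, three runs.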

Experiment [12] has the same target. Put plainly: Cholinergic receptor muscarinic 1 (CHRM1) small molecule agonists, cell-based qHTS assay (AID 1963589). Also: nearly all actives have a fitted effect of over 35% in size. The method, boiled down: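 Measures agonist-induced intracellular calcium rise. Stable human CHRM1 CHO line, 1 h dye load at 37 C, compounds from DMSO, kinetic fluorescence read.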
Experiment [13] is described as follows: cAMP Responsive Elements (CRE) small molecule antagonists, cell-based qHTS assay (AID 1963591; active = well fitted inhibition curve with a large enough effect in the signal ratio in the repeat runs, not every such curve was filed as active; the % refers to the signal ratio). Put shortly: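 HEK293T cells carrying a CRE-driven beta-lactamase reporter receive compound and NKH477 (0.25 uM final) for 3 h. Fluorescence from LiveBLAzer B/G FRET substrate is read after 2 h at room temperature.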
In experiment [14] the target is Beta-2 adrenergic receptor (Homo sapiens) (UniProt P07550). Put plainly: Adrenergic beta2 receptor (ADRB2) small molecule antagonists, cell-based qHTS assay (AID 1963592). Also: nearly all actives have a fitted effect of over 50% in size. Also: potency is read from the fitted curve at half-maximal effect. The method, boiled down:
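Cells (CHO, stable ADRB2 overexpression) incubated 18-20hr at 37C; compounds added from DMSO; agonist mix (1nM isoproterenol, 100uM IBMX, 25uM Ro-20-1724) added; 0.5hr RT; d2-cAMP and anti-cAMP-cryptate added; 1hr RT; 665/615 nm read.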

The target in experiment [15] is D(2) dopamine receptor (Homo sapiens) (UniProt P14416). Put plainly: Dopamine D2 receptor (DRD2) small molecule agonists, cell-based qHTS assay (AID 1963594). Also: nearly all actives have a fitted effect of over 35% in size. Put shortly: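 cAMP accumulation in DRD2-HEK293 cells measured by HTRF after 1 h detection; compounds added 10 min before NKH477 (200nM […]) forskolin-analogue stimulation, 30 min at room temperature, with Ro20-1724 present at 0.1 mM final.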
D(2) dopamine receptor (Homo sapiens), sequence (P14416 whole entry, looked up): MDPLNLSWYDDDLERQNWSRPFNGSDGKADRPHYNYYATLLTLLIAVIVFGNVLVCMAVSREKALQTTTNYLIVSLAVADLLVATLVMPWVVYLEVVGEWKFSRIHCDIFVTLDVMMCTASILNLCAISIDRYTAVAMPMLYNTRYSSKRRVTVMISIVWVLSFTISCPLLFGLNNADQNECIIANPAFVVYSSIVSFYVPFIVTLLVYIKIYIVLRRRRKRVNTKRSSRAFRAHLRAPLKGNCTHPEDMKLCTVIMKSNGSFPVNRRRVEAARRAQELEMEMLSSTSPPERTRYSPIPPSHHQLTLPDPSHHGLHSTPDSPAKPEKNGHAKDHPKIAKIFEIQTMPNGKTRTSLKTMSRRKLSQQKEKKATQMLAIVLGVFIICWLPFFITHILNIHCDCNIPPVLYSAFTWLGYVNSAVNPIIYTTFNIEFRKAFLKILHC

For experiment [16] the target is unchanged. Description: Dopamine D2 receptor (DRD2) small molecule antagonists, cell-based qHTS assay (AID 1963595; active = well fitted inhibition curve with a large enough effect in the signal ratio in the repeat runs, with a control signal flat; the % refers to the signal ratio). The method, boiled down:
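In this cell-based antagonist screen, compounds act for 10 min at room temperature before a 30 min challenge with 12 nM quinpirole and 200 nM NKH477. cAMP is quantified by HTRF competition in DRD2-HEK293 cells containing 0.1 mM Ro20-1724.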

Experiment [17] can be described thus: p53 small molecule agonists, cell-based qHTS assay (AID 1963582; active = well fitted activation curve with a large enough effect in the signal ratio in the repeat runs, not every such curve was filed as active; the % refers to the signal ratio; also: potency is read from the fitted curve at half-maximal effect). Put shortly: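 In this cell-based concentration-response screen, a p53 response element drives beta-lactamase; cells received DMSO-borne compounds after 5 h culture and were incubated a further 16 h before FRET substrate development.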
The target of experiment [18] is Beta-2 adrenergic receptor (Homo sapiens) (UniProt P07550). Put plainly: Adrenergic beta2 receptor (ADRB2) small molecule agonists, cell-based qHTS assay (AID 1963593).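 Also: CHO cells stably overexpressing human ADRB2.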 The method, boiled down: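 CHO cells stably over-expressing ADRB2 were plated overnight at 37C, then dosed with compounds plus a stimulation mix containing 100uM IBMX and 25uM Ro-20-1724 for 0.5hr at room temperature. cAMP was measured by HTRF competition, 1hr.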
Beta-2 adrenergic receptor (Homo sapiens), sequence (P07550 whole entry, looked up): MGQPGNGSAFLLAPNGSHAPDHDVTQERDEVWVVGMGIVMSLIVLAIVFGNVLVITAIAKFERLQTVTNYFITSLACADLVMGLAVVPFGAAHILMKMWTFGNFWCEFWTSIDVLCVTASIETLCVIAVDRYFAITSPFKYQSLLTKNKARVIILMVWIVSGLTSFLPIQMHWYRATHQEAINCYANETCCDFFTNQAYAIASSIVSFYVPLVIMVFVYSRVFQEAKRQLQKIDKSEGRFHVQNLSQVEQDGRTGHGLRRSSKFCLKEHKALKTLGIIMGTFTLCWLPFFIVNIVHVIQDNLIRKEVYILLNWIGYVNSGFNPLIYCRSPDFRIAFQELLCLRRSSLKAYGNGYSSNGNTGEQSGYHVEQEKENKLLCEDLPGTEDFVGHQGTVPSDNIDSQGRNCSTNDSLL

Experiment [19] can be described thus: cAMP Responsive Elements (CRE) small molecule agonists, cell-based qHTS assay (AID 1963590). Put shortly:
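A CRE-responsive beta-lactamase reporter in HEK 293T cells was used. Treatment ran 3 h at 37 C; detection used LiveBLAzer B/G FRET substrate for 2 h at room temperature.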

Experiment [20] in a line: p53 small molecule agonists, cell-based qHTS assay: qHTS cell viability counter screen (AID 1963581). Also: nearly all actives have a fitted effect of over 45% in size. Put shortly: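 Following 5 h attachment, HCT-116 p53RE-bla cells took up compound for 16 h at 37 C; the reporter was read with B/G FRET substrate (2 h RT), and viability then via CellTiter-Glo ATP luminescence.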

Records with an inconclusive call do not appear. Activity calls are given as the source filed them. Unless noted, calls follow the shape of the full dose curve.

5-hydroxytryptamine receptor 2A (Homo sapiens), sequence (P28223 whole entry, looked up): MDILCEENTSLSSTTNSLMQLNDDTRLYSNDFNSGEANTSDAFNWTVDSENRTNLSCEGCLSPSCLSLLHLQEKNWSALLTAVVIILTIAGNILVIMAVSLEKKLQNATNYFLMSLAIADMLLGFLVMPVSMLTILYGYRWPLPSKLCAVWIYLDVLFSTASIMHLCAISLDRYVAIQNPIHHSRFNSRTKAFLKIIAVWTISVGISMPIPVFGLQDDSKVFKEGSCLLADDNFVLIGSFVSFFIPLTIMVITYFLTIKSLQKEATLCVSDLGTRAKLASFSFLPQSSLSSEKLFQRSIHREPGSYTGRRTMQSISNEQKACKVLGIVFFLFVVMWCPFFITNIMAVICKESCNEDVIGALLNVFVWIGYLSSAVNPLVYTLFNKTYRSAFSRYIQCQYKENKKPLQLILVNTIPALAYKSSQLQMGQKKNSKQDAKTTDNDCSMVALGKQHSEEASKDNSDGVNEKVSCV
Gonadotropin-releasing hormone receptor (Homo sapiens), sequence (P30968 whole entry, looked up): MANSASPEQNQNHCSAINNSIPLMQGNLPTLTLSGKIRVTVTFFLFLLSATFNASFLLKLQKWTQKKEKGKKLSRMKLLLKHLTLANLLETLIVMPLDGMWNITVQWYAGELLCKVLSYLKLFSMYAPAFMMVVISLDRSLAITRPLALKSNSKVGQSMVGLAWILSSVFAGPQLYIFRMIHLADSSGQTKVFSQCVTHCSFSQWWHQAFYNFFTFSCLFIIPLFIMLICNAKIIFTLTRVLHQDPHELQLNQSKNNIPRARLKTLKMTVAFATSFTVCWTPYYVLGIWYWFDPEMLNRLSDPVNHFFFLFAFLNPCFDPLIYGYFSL
Muscarinic acetylcholine receptor M1 (Homo sapiens), sequence (P11229 whole entry, looked up): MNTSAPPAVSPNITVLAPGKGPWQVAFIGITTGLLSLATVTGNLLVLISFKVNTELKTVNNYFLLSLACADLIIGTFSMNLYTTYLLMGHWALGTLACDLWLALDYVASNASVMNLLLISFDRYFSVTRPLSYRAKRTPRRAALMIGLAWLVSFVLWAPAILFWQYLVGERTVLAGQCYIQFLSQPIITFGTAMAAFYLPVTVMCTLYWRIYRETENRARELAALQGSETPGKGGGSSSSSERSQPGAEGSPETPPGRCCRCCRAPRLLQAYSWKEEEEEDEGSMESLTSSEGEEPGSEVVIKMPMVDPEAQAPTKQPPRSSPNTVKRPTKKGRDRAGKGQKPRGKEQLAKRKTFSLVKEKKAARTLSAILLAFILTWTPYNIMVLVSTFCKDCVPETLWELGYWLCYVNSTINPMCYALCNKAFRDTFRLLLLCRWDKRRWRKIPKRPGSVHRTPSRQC

As for `CC1(CN2CCC(n3c(=O)[nH]c4ccccc43)CC2)OCc2ccccc2-n2cccc21` (stereo not drawn), the Potency in experiment [1] is 29.8 µM (active); in experiment [9], 1.83 µM (active); in experiment [14], 29.8 µM (active). Besides, the Potency result in experiment [2], in experiment [3], in experiment [4], in experiment [5], in experiment [6] and in experiment [7] was “inactive” each time. Further, the Potency result in experiment [8], in experiment [10], in [11], in experiment [12], in [13] and in experiment [15] was “inactive” throughout. The Potency result in experiment [16] was “inactive”.
As to `COc1ccc(S(=O)(=O)N2C(=O)[C@@](c3ccccc3OC)(N3C[C@H](O)C[C@H]3C(=O)N(C)C)c3cc(Cl)ccc32)c(OC)c1`, the Potency entry in experiment [1], in [2], in experiment [3], in experiment [4], in experiment [5] and in experiment [6] was “inactive” in each case. Moreover, the Potency result in experiment [7], in experiment [8], in experiment [9], in experiment [10], in experiment [11] and in experiment [12] was “inactive” each time. For the same compound, the Potency entry in [14] and in [16] was “inactive” each time.
With `CCCCCC1Nc2cc(C(F)(F)F)c(S(N)(=O)=O)cc2S(=O)(=O)N1` (stereo not drawn), the Potency result in experiment [1], in [2], in experiment [3], in [4], in [5] and in [6] was “inactive” each time. In addition, the Potency result in [7], in experiment [8], in [17], in [10], in experiment [11] and in experiment [12] was “inactive” each time. Also, the Potency result in [18], in experiment [15] and in experiment [16] was “inactive” each time.
Take `O=c1[nH]c(=O)n([C@H]2C[C@H](O)[C@@H](CO)O2)cc1F`: the Potency result in experiment [1], in experiment [2], in experiment [3], in [4], in experiment [5] and in [6] was “inactive” each time. Besides, the Potency result in experiment [7], in experiment [8] and in experiment [16] was “inactive” each time. The Potency in [17] was 0.446 µM (active).
`CC1=CC(=O)/C(=C(/C)O)C(=O)O1`: the Potency entry in experiment [1], in experiment [2], in [3], in experiment [4], in experiment [5] and in [6] was “inactive” each time. Besides, the Potency entry in experiment [7], in [8], in experiment [17], in [10], in [11] and in experiment [12] was “inactive” each time. For the same compound, the Potency result in experiment [19], in experiment [13], in experiment [14] and in [15] was “inactive” in each case.
On to `OCCCS`, for which the Potency entry in experiment [1], in [2], in experiment [3], in experiment [4], in experiment [5] and in experiment [6] was “inactive” each time. In addition, the Potency result in experiment [7], in experiment [8], in [17], in experiment [9], in experiment [10] and in [11] was “inactive” in each case. For the same compound, the Potency entry in experiment [12], in [19], in experiment [13], in experiment [14], in experiment [18] and in [15] was “inactive” in each case.
For the compound `CN(C)c1ccc(C2(c3ccc(N(C)C)cc3)OC(=O)c3cc(N(C)C)ccc32)cc1`, the Potency entry in experiment [1], in experiment [2], in [3], in [4], in [5] and in experiment [6] was “inactive” throughout. The Potency entry in experiment [8], in experiment [20], in experiment [10], in [12], in [19] and in [14] was “inactive” each time. In [15], the Potency entry is “inactive”. The Potency in experiment [7] is 18.2 µM (active).

Source of the values: PubChem BioAssay (Tox21).
